Ten compounds from PubChem BioAssay (NCI) can be followed below.

Structures are written as SMILES. This is part of a sample that, as a whole, favours compounds with a hit. Of some 79,000 tested, about 15% had one in any assay. Values without a mark were called inactive. Calls of active or inactive are those of the source. Cut-off read from the data, not from the text of the source: active = growth inhibition above about 70%; inactive = the rest.

Assay [1] is described as follows: NCI Yeast Anticancer Drug Screen. Data for the rad50 strain (AID 155).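 Note: 0% = growth of vehicle-only cultures of the same strain.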 Particulars: S. cerevisiae rad50 strain growth inhibition, stronger effect = higher value. The gist of the method:
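DNA repair mutant yeast, compound exposure, growth read-out; inhibition is taken relative to vehicle.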

Assay [2] is described as follows: NCI Yeast Anticancer Drug Screen. Data for the mec2-1 strain (AID 157). Particulars: S. cerevisiae mec2-1 strain, stronger effect = higher value. The gist of the method:
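Cells of the genetically defined mec2-1 yeast strain are incubated with test compound. Inhibition of growth is calculated against vehicle-treated controls.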

The nature of assay [3]: NCI Yeast Anticancer Drug Screen. Data for the sgs1 mgt1 strain (AID 161).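 Note: 0% = growth of cultures given vehicle only.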 Particulars: S. cerevisiae sgs1 mgt1 strain, stronger effect = higher value. In short, it runs like this:
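Test agents were incubated with a DNA-repair-mutant yeast strain. Growth was then read and compared against vehicle-treated controls.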

Assay [4] is described as follows: NCI Yeast Anticancer Drug Screen. Data for the cln2 rad14 strain (AID 165).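 Note: 0% = growth equal to vehicle treated cultures.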 Particulars: S. cerevisiae cln2 rad14 strain, stronger effect = higher value. The gist of the method:
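The screen exposed genetically defined yeast (cln2 rad14) to test compounds and scored growth inhibition relative to vehicle-treated controls.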

Assay [5] is described as follows: NCI Yeast Anticancer Drug Screen. Data for the bub3 strain (AID 167). The settings on record: S. cerevisiae bub3 mutant strain, stronger effect = higher value. The gist of the method:
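In this screen, a yeast mutant lacking normal mitotic checkpoint function is challenged with compound. Relative growth versus vehicle gives the inhibition value.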

The nature of assay [6]: NCI Yeast Anticancer Drug Screen. Data for the mlh1 rad18 strain (AID 175). The settings on record: S. cerevisiae mlh1 rad18 strain growth inhibition, stronger effect = higher value. The gist of the method:
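Compound-treated yeast growth, normalised to vehicle controls. Strain bears defined DNA repair mutations.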

Setting [7] is: at 5.0 µM (retest, dose inferred, filed as 0.5).
Setting [8] is: at 50.0 µM (retest, dose inferred, filed as 5.0).

Consider `CCCCN(CCCC)CC(=O)c1ccc2cc(Cl)c3ccccc3c2c1`, for which the growth inhibition in assay [1] (setting [7]) was 20%; in assay [1] (setting [8]) it was 91% (active); in assay [1] (at 50.0 µM), 95.3% (active); in assay [2] (setting [7]), 23%; in assay [2] (setting [8]), 93% (active); in assay [2] (at 50.0 µM), 95.5% (active). For the same compound, the growth inhibition in assay [3] (setting [7]) was 56%; in assay [3] (setting [8]) it was 90% (active); in assay [3] (at 50.0 µM) it was 95.8% (active); in assay [4] (setting [7]), 7%; in assay [4] (setting [8]) it was 90% (active); in assay [4] (at 50.0 µM) it was 92.7% (active). In addition, the growth inhibition in assay [5] (setting [7]) is 18%; in assay [5] (setting [8]), 91% (active); in assay [5] (at 50.0 µM), 95.3% (active); in assay [6] (setting [7]), 31%; in assay [6] (setting [8]) it was 84% (active); in assay [6] (at 50.0 µM), 94.7% (active).

Regarding `COc1cc2c(Cc3ccc(OC)c(OC)c3)[n+](Cc3ccccc3)ccc2cc1NCc1ccccc1`, the growth inhibition in assay [1] (setting [7]) is 90% (active); in assay [1] (setting [8]) it was 98% (active); in assay [1] (at 50.0 µM), 89% (active); in assay [2] (setting [7]), 90% (active); in assay [2] (setting [8]), 99% (active); in assay [2] (at 50.0 µM) it was 92.2% (active). Moreover, the growth inhibition in assay [3] (setting [7]) is 93% (active); in assay [3] (setting [8]), 99% (active); in assay [3] (at 50.0 µM), 86% (active); in assay [4] (setting [7]) it was 65%; in assay [4] (setting [8]) it was 98% (active); in assay [4] (at 50.0 µM), 89.6% (active). In addition, the growth inhibition in assay [5] (setting [7]) is 92% (active); in assay [5] (setting [8]), 99% (active); in assay [5] (at 50.0 µM) it was 81.1% (active); in assay [6] (setting [7]) it was 88% (active); in assay [6] (setting [8]), 99% (active); in assay [6] (at 50.0 µM), 92.7% (active).

In the case of `Cc1ccc2c(c1)C1(SC(C)C(=O)N1c1ccc(Cl)cc1)C(=O)N2CN1CCOCC1` (stereo not given), the growth inhibition in assay [1] (setting [7]) was 5%; in assay [1] (setting [8]), 98% (active); in assay [1] (at 50.0 µM), 18.6%; in assay [2] (setting [7]) it was -4%; in assay [2] (setting [8]) it was 97% (active); in assay [2] (at 50.0 µM), 5.5%. For the same compound, the growth inhibition in assay [3] (setting [7]) was -3%; in assay [3] (setting [8]), 95% (active); in assay [3] (at 50.0 µM) it was 0.4%; in assay [4] (setting [7]), -4%; in assay [4] (setting [8]) it was 92% (active); in assay [4] (at 50.0 µM), -17.3%. Besides, the growth inhibition in assay [5] (setting [7]) was 11%; in assay [5] (setting [8]), 97% (active); in assay [5] (at 50.0 µM), 16%; in assay [6] (setting [7]) it was 11%; in assay [6] (setting [8]), 98% (active); in assay [6] (at 50.0 µM), 29.9%.

As to `COC(=O)n1c(C[P+](c2ccccc2)(c2ccccc2)c2ccccc2)cc2ccccc21`, the growth inhibition in assay [1] (setting [7]) is 89% (active); in assay [1] (setting [8]) it was 100% (active); in assay [1] (at 50.0 µM) it was 99.2% (active); in assay [2] (setting [7]) it was 90% (active); in assay [2] (setting [8]), 100% (active); in assay [2] (at 50.0 µM), 99.6% (active). Moreover, the growth inhibition in assay [3] (setting [7]) was 79% (active); in assay [3] (setting [8]) it was 99% (active); in assay [3] (at 50.0 µM), 99.5% (active); in assay [4] (setting [7]) it was 91% (active); in assay [4] (setting [8]), 99% (active); in assay [4] (at 50.0 µM) it was 98.1% (active). For the same compound, the growth inhibition in assay [5] (setting [7]) is 95% (active); in assay [5] (setting [8]), 100% (active); in assay [5] (at 50.0 µM), 99.4% (active); in assay [6] (setting [7]), 90% (active); in assay [6] (setting [8]), 99% (active); in assay [6] (at 50.0 µM), 99% (active).

For the compound `O=C1/C(=C/c2cccc(O)c2)SC(=S)N1/C=C\c1nc2ccccc2[nH]c1=O`, the growth inhibition was 8% in assay [1] (setting [7]); 2% in assay [1] (setting [8]); 9.55% in assay [1] (at 50.0 µM); -8% in assay [2] (setting [7]); -13% in assay [2] (setting [8]); 5.1% in assay [2] (at 50.0 µM). For the same compound, the growth inhibition in assay [3] (setting [7]) is -4%; in assay [3] (setting [8]) it was 1%; in assay [3] (at 50.0 µM), 3.6%; in assay [4] (setting [7]) it was 17%; in assay [4] (setting [8]) it was -32%; in assay [4] (at 50.0 µM), 33.2%. For the same compound, the growth inhibition in assay [5] (setting [7]) is 11%; in assay [5] (setting [8]) it was -5%; in assay [5] (at 50.0 µM), -3.85%; in assay [6] (setting [7]), -2%; in assay [6] (setting [8]), -7%; in assay [6] (at 50.0 µM), -0.25%.

On to `C(=C/c1cnnc2ccccc12)/c1ccccn1`, for which the growth inhibition was 5% in assay [1] (setting [7]); 79% (active) in assay [1] (setting [8]); 67.2% in assay [1] (at 50.0 µM); 8% in assay [2] (setting [7]); 43% in assay [2] (setting [8]); 6.2% in assay [2] (at 50.0 µM). Also, the growth inhibition is 6% in assay [3] (setting [7]); 44% in assay [3] (setting [8]); 14.8% in assay [3] (at 50.0 µM); 0% in assay [4] (setting [7]); 42% in assay [4] (setting [8]); 45.8% in assay [4] (at 50.0 µM). For the same compound, the growth inhibition in assay [5] (setting [7]) is -7%; in assay [5] (setting [8]), 28%; in assay [5] (at 50.0 µM) it was -4.45%; in assay [6] (setting [7]), 1%; in assay [6] (setting [8]), 42%; in assay [6] (at 50.0 µM) it was 38.4%.

Take `CC1(C)CCC(C)(C)c2cc(C(=O)Nc3ccc(C(=O)O)cc3)ccc21`: the growth inhibition is 21% in assay [1] (setting [7]); 99% (active) in assay [1] (setting [8]); -12.2% in assay [1] (at 50.0 µM); 22% in assay [2] (setting [7]); 96% (active) in assay [2] (setting [8]); -18.1% in assay [2] (at 50.0 µM). The growth inhibition in assay [3] (setting [7]) was 20%; in assay [3] (setting [8]), 99% (active); in assay [3] (at 50.0 µM) it was 0.8%; in assay [4] (setting [7]) it was 36%; in assay [4] (setting [8]), 97% (active); in assay [4] (at 50.0 µM) it was -8.75%. The growth inhibition in assay [5] (setting [7]) was 13%; in assay [5] (setting [8]) it was 98% (active); in assay [5] (at 50.0 µM) it was 4%; in assay [6] (setting [7]), 34%; in assay [6] (setting [8]), 97% (active); in assay [6] (at 50.0 µM), 5.75%.

As to `CN(C)C(=S)SN(C)C(=O)Nc1ccccc1`, the growth inhibition in assay [1] (setting [7]) is -5%; in assay [1] (setting [8]), 96% (active); in assay [1] (at 50.0 µM), 70.3% (active); in assay [2] (setting [7]) it was -7%; in assay [2] (setting [8]), 96% (active); in assay [2] (at 50.0 µM) it was 73% (active). In addition, the growth inhibition in assay [3] (setting [7]) is -6%; in assay [3] (setting [8]), 96% (active); in assay [3] (at 50.0 µM), 94% (active); in assay [4] (setting [7]), -13%; in assay [4] (setting [8]), 95% (active); in assay [4] (at 50.0 µM), -9%. The growth inhibition in assay [5] (setting [7]) was -4%; in assay [5] (setting [8]) it was 95% (active); in assay [5] (at 50.0 µM) it was 92.2% (active); in assay [6] (setting [7]), -3%; in assay [6] (setting [8]) it was 96% (active); in assay [6] (at 50.0 µM), 86.1% (active).

As to `CCOC(=O)/C(C#N)=C/c1coc2cc(C)cc(C)c2c1=O`, the growth inhibition in assay [1] (setting [7]) was 6%; in assay [1] (setting [8]), 100% (active); in assay [1] (at 50.0 µM), 70.4% (active); in assay [2] (setting [7]), 2%; in assay [2] (setting [8]) it was 97% (active); in assay [2] (at 50.0 µM), 90.4% (active). The growth inhibition is -3% in assay [3] (setting [7]); 98% (active) in assay [3] (setting [8]); 79.9% (active) in assay [3] (at 50.0 µM); -2% in assay [4] (setting [7]); 89% (active) in assay [4] (setting [8]); 89.3% (active) in assay [4] (at 50.0 µM). For the same compound, the growth inhibition was -20% in assay [5] (setting [7]); 93% (active) in assay [5] (setting [8]); 83% (active) in assay [5] (at 50.0 µM); 15% in assay [6] (setting [7]); 98% (active) in assay [6] (setting [8]); 65.8% in assay [6] (at 50.0 µM).

For `O=C(CBr)Nc1ccc(Cc2ccc(NC(=O)CBr)cc2)cc1`, the growth inhibition in assay [1] (setting [7]) was 11%; in assay [1] (setting [8]) it was -4%; in assay [1] (at 50.0 µM), 97.3% (active); in assay [2] (setting [7]), 20%; in assay [2] (setting [8]) it was 0%; in assay [2] (at 50.0 µM), 98.7% (active). The growth inhibition in assay [3] (setting [7]) was 35%; in assay [3] (setting [8]) it was -4%; in assay [3] (at 50.0 µM), 98.2% (active); in assay [4] (setting [7]), 24%; in assay [4] (setting [8]), -2%; in assay [4] (at 50.0 µM), 97.1% (active). Besides, the growth inhibition in assay [5] (setting [7]) is 17%; in assay [5] (setting [8]), 0%; in assay [5] (at 50.0 µM), 98.1% (active); in assay [6] (setting [7]), 25%; in assay [6] (setting [8]), 1%; in assay [6] (at 50.0 µM), 97.2% (active).
